High-throughput results as filed in PubChem.
Pf growth 96h: Primary qHTS for delayed death inhibitors of the malarial parasite plastid, 96 hour incubation; P. falciparum luciferase reporter growth, 96 h; Potency, µM (titrated, usually from 28.7 µM), without a hit: at the top dose activity change, negative = inhibition, most hits filed as inhibitors; AID 504834, 2011; 320,000 tested, 6.9% active
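Two-generation exposure (96 h) targets delayed-death phenotype. Reporter parasites carrying integrated firefly luciferase, in red cells at 2% hematocrit and 0.05% parasitemia final, kept at 37 C, 5% CO2; luminescence loss indicates inhibition.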
Pf growth 48h: Primary qHTS for delayed death inhibitors of the malarial parasite plastid, 48 hour incubation. Potency, µM (titrated, usually from 28.7 µM), for the others: at the highest dose activity change, negative = inhibition, usual class: inhibitors. P. falciparum luciferase growth in erythrocytes, 48 h. 310,000 tested, 5.9% active
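Parasite viability was followed by luminescence of a genomically integrated firefly luciferase. Cultures held 0.1% parasitemia at 2% hematocrit (final), incubated under 5% CO2 at 37 C.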
AMA1 RON2 block: qHTS for Inhibitors of AMA1-RON; Towards Development of Antimalarial Drug Lead: Primary Screen; 360,000 tested, 0.2% active; Potency, µM (top dose mostly 58.2 µM), without a hit: top-dose activity change, negative = inhibition, most hits filed as inhibitors; Plasmodium falciparum AMA1 (3D7) - RON2 peptide interaction; AID 720542, 2013; AlphaScreen AMA1-biotinylated RON2 peptide binding;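 also: 0% = vehicle wells and -100% = peptide control; nearly all actives have a fitted effect of over 45% in size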
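AMA1 (3D7) with his tag at 25 nM final met compounds first, then biotinylated RON2 peptide at 25 nM; detection used donor plus acceptor beads, 10 µg/mL apiece, read by AlphaScreen after 30 min at room temperature.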
Vaccinia Venus: qHTS for Stage-Specific Inhibitors of Vaccinia Orthopoxvirus: Venus Reporter Primary qHTS | 330,000 tested, 0.46% active | Potency, µM (top dose mostly 36.5 µM), without a hit: at the highest dose activity change, negative = inhibition, hits mostly inhibitors | Vaccinia virus Venus reporter expression, fluorescence; calls by dose curve; tested in A549 cells; also: nearly all actives have a fitted effect of over 30% in size
Vaccinia mCherry: qHTS for Stage-Specific Inhibitors of Vaccinia Orthopoxvirus: mCherry Reporter Primary qHTS. Potency, µM (series often up to 36.5 µM), inactives show at the top dose activity change, negative = inhibition, most hits filed as inhibitors. Vaccinia virus mCherry reporter infection, fluorescence. 310,000 tested, 0.63% active; calls by dose curve; tested in A549 cells; also: nearly all actives have a fitted effect of over 35% in size
* = called active by the depositor; i = inactive; ? = inconclusive; · = no result shown; [ ] = dose if it differs, or a comment. Sampled rows, rich in hits. Any-hit rate of the full collection: about 8.7%. Unless noted, calls follow the shape of the dose curve; as a rule, active = well fitted curve in the direction sought with a large enough effect; inconclusive = small, poorly fitted or top-dose-only effect, or another doubt; inactive = no such curve, though single readings can be large; an effect the other way counts as inactive or inconclusive. Unless noted, % is scaled to controls: 0 for no effect and ±100 for the full control effect; potency is read from the fitted curve at half-maximal effect.

SMILES	Pf growth 96h	Pf growth 48h	AMA1 RON2 block	Vaccinia Venus	Vaccinia mCherry
CCCN(CCC)CCNC(=O)c1sc2nc3n(c(=O)c2c1C)CCCCC3	·	·	·	-6%	-1%
CCC(C)(C)n1nnnc1C(c1cc2cc(OC)c(OC)cc2[nH]c1=O)N1CCc2ccccc21 (configuration not stated)	?	1µM*	-8%	·	·
O=c1c(F)cn(C2CCCO2)c(=O)n1Cc1c(Cl)cccc1Cl (configuration not stated)	13µM*	·	2%	-6%	-12%
CCN(CC)c1nc2c(c(=O)[nH]c(=O)n2C)n1Cc1ccccc1	-21%	14%	-3%	·	·
O=C(COC(=O)CSc1ccc(Br)cc1)NCc1ccco1	12%	0%	19%	-10%	i
Cc1cccc2[nH]c3c(N4CC=C(c5ccc(F)cc5)CC4)ncnc3c12	?	10µM*	-28%	?	?
Clc1ccccc1CN1CCN(/N=C/C=C\c2ccco2)CC1	22%	43%	10µM*	3%	-2%
CCCn1cnc2c1c(=O)n(CCCCC(C)=O)c(=O)n2C	56%	12µM*	·	·	·
CCCCN1CC(=O)N2[C@H]3c4cc(Cl)ccc4OC[C@@H]3[C@H](C(=O)OCC)[C@]2(C)C1=O	?	?	16%	-15%	i
Cc1ccc2c(c1)C1CN(C)CCC1N2C(=O)Nc1cccc(Cl)c1 (configuration not stated)	?	?	-15%	·	·
O=S(=O)(NCCc1ccccn1)c1ccc(OC(F)(F)F)cc1	23%	-5%	8%	·	·
Cc1nn(-c2ccc(Cl)cc2)c2sc(C(=O)N3CCN(C(=O)c4ccco4)CC3)cc12	10µM*	7%	·	·	·
O=C(CN1CCN(CCN2C(=O)c3cccc4cccc(c34)C2=O)CC1)c1ccc(F)cc1	1µM*	15µM*	-28%	·	·
CCN(CCCNC(=O)c1ccc(N2CCCC2=O)cc1)c1cccc(C)c1	?	?	-22%	-20%	?
Cc1cc(C)[n+](C)n1CC(O)Cn1c2ccccc2c2ccccc21 (configuration not stated)	21%	0.59µM*	0%	-2%	9%
COC(=O)CSc1nc2sc3c(c2c(=O)n1C1CCCCC1)CCN(C)C3	71%	·	·	·	·
O=C(c1cc(C2CC2)on1)N1CCCC(N2CCN(c3cccc(C(F)(F)F)c3)CC2)C1 (configuration not stated)	0%	12µM*	?	-30%	?
COc1ccccc1CNc1ccc(-c2nc(-c3cccc(C)c3)no2)cc1[N+](=O)[O-]	·	·	·	-14%	-11%
Cc1ccc(OCCn2cc(Br)c(=O)[nH]c2=O)cc1	9.3µM*	-24%	4%	-13%	-18%
O=C(O)Cc1sc(Nc2ccccc2Cl)nc1-c1ccccc1	·	·	·	-3%	2%
O=C(Nc1ccc(F)cc1)c1ccccc1Oc1ccc(C(F)(F)F)cc1[N+](=O)[O-]	-99%	10µM*	-21%	?	-1%
Cc1nc2ccccc2c(=O)n1NC(=O)c1ccccc1Cl	-26%	7%	17%	-3%	-12%
Oc1ccccc1-c1cncn1Cc1ccccc1	15µM*	·	-2%	-8%	-10%
Cc1ccccc1OCCNc1cc(N2CCN(CCO)CC2)ccc1[N+](=O)[O-]	7%	?	12%[2.32 µM]	?	?
Cc1ccsc1C(=O)NNC(=S)NC1CCCCC1	9.3µM*	7%	140%	·	·
SMILES	Pf growth 96h	Pf growth 48h	AMA1 RON2 block	Vaccinia Venus	Vaccinia mCherry
COc1cccc(CN2CCC(n3cc(C(=O)NC4CCCC4)nn3)CC2)c1O	·	·	·	-1%	-4%
CCc1ccccc1NC(=O)c1ncoc1-c1ccco1	·	·	·	6%	-13%
Cc1cnccc1CN(C)Cc1nc(Cc2ccccc2Cl)no1	-25%	9.3µM*	0%	-15%	-16%
O=C(CCN1C(=O)/C(=C/c2ccccc2F)SC1=S)NCCCN1CCOCC1	7%	?	17%	25%	5%
NC(=S)NN=C1c2cc(OCCN3CCOCC3)ccc2-c2ccc(OCCN3CCOCC3)cc21	78%	3.3µM*	-11%	?	?
COc1ccc(C)cc1N(C(=O)COc1ccccc1)c1nc2ccccc2s1	?	10µM*	-9%	-12%	-19%
Cc1nn2c(C)c(C(=O)NCc3cccc(Br)c3)cnc2c1-c1ccccc1	·	·	·	-9%	-14%
Cc1ccc(NC(=O)Nc2cccnc2)cc1NC(=O)Nc1cccnc1	?	9.3µM*	-8%	?	-25%
COC(=O)[C@@]1(Cc2ccc(F)cc2)[C@H]2c3cc(C(=O)N(C)C)n(CCN4CCOCC4)c3C[C@H]2CN1C(=O)c1ccccc1	·	·	14%	-2%	-6%
Cc1ccc2c(c1)c1c(n2CC(O)Cn2c(C)nc3ccccc32)/C(=N\O)CCC1 (configuration not stated)	?	12µM*	-11%	?	-32%[1.46 µM]
COc1ccc(CNC(=O)c2ccncc2)cc1	3.3µM*	1%	-13%	·	·
CCOC(=O)c1oc2c(c1C)-c1nn(Cc3cccc(Cl)c3)cc1CC2	·	·	·	-30%	-5%
CCC(=O)N1CCc2cc(Br)cc(S(=O)(=O)N3CCCCCC3)c21	?	2.9µM*	-6%	-9%	-19%
Cc1ccccc1OCC(=O)Nc1cc(-c2cccc(Br)c2)nn1-c1ccccc1	·	·	·	-11%	-15%
COc1ccc(CNC(=O)C[C@H]2C(=O)N(C3CCCCC3)C[C@@H]2Cc2ccccc2)cc1	12µM*	-8%	-4%	?	-16%
CCN(CC)c1ccc(-c2nnc(SCC(=O)NCc3ccco3)n2CC)cc1	·	·	·	-28%	-23%
CC1CCc2c(sc(NC(=O)/C=C/c3cccs3)c2C(=O)O)C1 (configuration not stated)	9.3µM*	6%	-2%	·	·
COc1cccc(C2(CC(=O)N3CCN(c4ccccn4)CC3)CC(=O)N(C3CCCC3)C2=O)c1 (configuration not stated)	·	·	·	-17%	-1%
Clc1ccc(-c2nnc(-c3ccccc3)c(N3CCSCC3)n2)cc1	?	-5%	-5%	-14%	-18%
CC(C)C[C@@H](CN1CCCC1CN1C(=S)NC[C@@H]1Cc1ccc(O)cc1)N1C[C@H](Cc2ccc(O)cc2)N(CC2CCCCCC2)C1=S (some centres not stated)	·	·	12%	11µM*	6.3µM*
CCN(CC)CCCNC(=O)C1CCN(S(C)(=O)=O)CC1	·	·	·	12%	-3%
